Source: PubChem BioAssay (SRMLSC)
PMK inhibit: S. pneumoniae PMK inhibitors, primary screen, biochemical, mevalonate pathway, pilot trial included. 65,000 compounds, 0.49% hits. inhibition, % at 10 µM. AID 539, 2006. purified PMK, PK/LDH-coupled NADH absorbance 340 nm. phosphomevalonate kinase (Streptococcus pneumoniae D39);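 active means top-ranked compounds by inhibition in the single 10 µM screen, taking a fixed number of the strongest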
Abs 340nm: compound light absorbance at 340 nm, profiling panel, artefact control, biochemical, MLSMR library, data from PS, PMK, MK assays; compound absorbance at 340 nm, fold over control; 65,000 tested, under 10 active; fold change at 10 µM;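 active means at 10 µM dose, initial 340 nm absorbance at least 2 fold that of control wells; inactive means change under 2 fold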;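 further: initial absorbance extrapolated from kinetic A340 decline of NADH oxidation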
Fluor 339 460: intrinsic fluorescence of library compounds, ex339/em460 – biochemical, MLSMR library, data from DPM-DC assay, artefact control, profiling panel; compound autofluorescence, ex339/em460 nm, NADH buffer; active compounds read high; 1 = no-compound wells, NADH background; fluorescence fold increase at 10 µM; 65,000 compounds, 5.5% hits;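 active means at 10 µM, mean starting fluorescence two-fold or more over control wells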;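 further: signal is the first read of a kinetic run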
NADH coupling: inhibitors of PK/LDH coupling enzymes, profiling panel, artefact control, biochemical, MLSMR library; coupled PK/LDH NADH assays, four targets; IC50, µM (doses to about 10 µM); 65,000 compounds, 0.02% hits; AID 774, 2007;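 active means single-dose screening hits from any of four coupled enzyme assays that gave an IC50 when retested across doses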;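 further: the DPM-DC format reads NADH fluorescence rather than 340 nm absorbance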
MK inhibit: S. pneumoniae MK inhibitors, primary screen, biochemical, PK/LDH-coupled NADH absorbance. purified MK, PK/LDH-coupled NADH absorbance 340 nm. inhibition, % at 10 µM. 65,000 compounds, 0.48% hits. mevalonate kinase [Streptococcus pneumoniae D39];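 active means ranked among the strongest by inhibition in the single 10 µM screen, a fixed top-ranked set picked for dose follow-up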
Spn DPM-DC inh: S. pneumoniae DPM-DC inhibitors, primary screen, biochemical, PK/LDH-coupled NADH fluorescence. 65,000 compounds, 0.49% hits. calls only at 10 µM. diphosphomevalonate decarboxylase (Streptococcus pneumoniae D39). purified DPM-DC;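 active means the 320 compounds with the highest percent inhibition in the single-dose primary screen, excluding strongly autofluorescent ones, cut at about 32% in these data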;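 further: kinetic rate of NADH fluorescence loss reporting ADP formed by the decarboxylase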
Of the large screens only hits and unclear results are named; the others gave an inactive call. Hits are enriched below; roughly 6.5% of the tested compounds scored in any of these assays.

Cc1onc(-c2ccccc2)c1C(=O)N1CCCSC1=Nc1ccccc1	none
CCc1c(C)nc2cc(-c3cc(OC)cc(OC)c3)nn2c1N1CCCC1	none
COc1cccc(C2C(C(=O)c3cccs3)=C(O)C(=O)N2CCCn2ccnc2)c1OC (stereo unspecified)	none
Cc1noc(C)c1CSc1nnnn1-c1ccc(Cl)cc1	none
CC(C)Cn1cc(C(=O)NCc2cccs2)c2c3ccccc3n(C)c2c1=O	Fluor 339 460 2.6
N#Cc1nc(-c2ccc(OCc3ccccc3)cc2)oc1NCCN1CCOCC1	Fluor 339 460 3.9 (not shown: Spn DPM-DC inh)
CCc1cc2c(-c3ccccc3)cc(=O)oc2c(CN2CCOCC2)c1O	Fluor 339 460 2.5
c1coc(-c2nnc(-c3ccc4c(c3)OCO4)o2)c1	Fluor 339 460 2.2 (not shown: Spn DPM-DC inh)
CCN1CCc2c(C#N)c(N3CCCCC3)nc(N3CCOCC3)c2C1	Fluor 339 460 2.3 (not shown: Spn DPM-DC inh)
O=S(=O)(c1ccc(F)cc1)N1CCC(N2CCCC2)CC1	MK inhibit 50
Cc1ccc(NC(=O)CSc2nnc(-c3ccc(S(=O)(=O)N4CCCC4)cc3)o2)cc1C	none
CCN(CC)CCCN(Cc1cc2cc(OC)ccc2[nH]c1=O)C(=O)Nc1ccc(F)cc1	Fluor 339 460 2
COc1ccc(-c2cn3cccnc3n2)cc1NC(=O)c1ccc(Br)o1	Fluor 339 460 5.29 (not shown: Spn DPM-DC inh)
Cc1ccc2nc(SCC(=O)N3CCCC3)[nH]c2c1	none
O=c1c2cc(Cl)ccc2[nH]c(=S)n1Cc1ccco1	none
Cc1ccc2[nH]c(=O)c3cc(C(=O)N(C)Cc4ccco4)sc3c2c1	Fluor 339 460 2.21 (not shown: Spn DPM-DC inh)
Cc1c(C(=O)NC2CC2)oc2ccc(S(=O)(=O)N3CCCCCC3)cc12	Spn DPM-DC inh active
CNC(=O)c1nnn(Cc2ccccc2)c1NC(=O)C(F)(F)F	none
COc1ccc(S(=O)(=O)N2CCN(C3CCCCCCC3)CC2)cc1	PMK inhibit 29
O=C(COC(=O)C1c2ccccc2Oc2ccccc21)NC1CCS(=O)(=O)C1 (stereo unspecified)	none
Cc1nnc(SCCn2c(N3CCN(c4ccccc4)CC3)nc3c2c(=O)n(C)c(=O)n3C)s1	none
COc1ccc(-c2cc(C(N)=O)nc(N3CCCCCC3)n2)cc1	Fluor 339 460 3.5 (not shown: Spn DPM-DC inh)
COc1ccc2nc3oc(C(=O)N4CCN(c5ccccc5F)CC4)cc3cc2c1	none
CCOc1ccc2nc(N3CCOCC3)nc(C)c2c1	Fluor 339 460 3.8 (not shown: Spn DPM-DC inh)
Cc1cc(C)nc(SCC(=O)NCc2ccco2)n1	none
O=C(CN(Cc1ccco1)C(=O)CCC(=O)Nc1ccccn1)NCCc1ccccc1	none
NC1(N)OC(CN2C(=O)c3ccccc3C2=O)CS1 (stereo unspecified)	none
Cc1noc(NS(=O)(=O)c2ccc(NC(=O)CSc3nc4ccccc4s3)cc2)c1C	none
COc1ccc(F)cc1CN1CCN(c2cc(C)nc3c4c(C)cc(C)nc4nn23)CC1	Fluor 339 460 3.9 (not shown: Spn DPM-DC inh)
O=C(NCc1ccco1)c1cc2ccc(O)cc2oc1=O	Fluor 339 460 3.83 (not shown: Spn DPM-DC inh)
Cc1nc2sc(C(c3cccs3)N3CC(C)CC(C)C3)c(O)n2n1 (stereo unspecified)	none
CCN1CCN(Cc2c(O)ccc3c(=O)c(-c4ccccc4OC)coc23)CC1	Fluor 339 460 5 (not shown: Spn DPM-DC inh)
CCn1c(=NC(=O)CSC(C)=O)sc2ccccc21	none
Cc1nc(Sc2nnnn2C)c2c3c(sc2n1)CCC3	Fluor 339 460 2.12 (not shown: Spn DPM-DC inh)
O=C1N[C@@H](Cc2cnc[nH]2)C(=O)N2CCC[C@@H]12	none
C=CCSc1nc(C)c(CC(=O)OCC(C)C)c(=O)[nH]1	none
c1cnc2c(SCc3ccc(-c4nnco4)cc3)cccc2c1	Fluor 339 460 3.33 (not shown: Spn DPM-DC inh)
CN(C)c1ccc(CN(C)C2CCCCC2)cc1	none
OCCN(Cc1ccccc1)Cc1ccc(F)c(F)c1	none
CC(=O)OC1=C(C#N)Cn2ccc3cccc1c32	Fluor 339 460 3.86 (not shown: Spn DPM-DC inh)
COc1ccc(-n2nnnc2Sc2ccc(S(=O)(=O)N3CCOCC3)cn2)cc1	none
Cc1ccc2[nH]c(=O)c(CN(CCN3CCOCC3)C(=O)Nc3ccccc3F)cc2c1	MK inhibit active
Cc1ccc(-c2cc(C(=O)NCCCn3ccnc3)c3cc(Br)ccc3n2)o1	Fluor 339 460 2.9
COCCCNC(=O)C1CCN(S(=O)(=O)N(CC(C)C)CC(C)C)CC1	none
CCCCS(=O)(=O)NC1=NCN(C2CCN(Cc3ccccc3)CC2)CN1	none
COc1ccc(-n2c(/C=C(\C)O)nc(=O)c3c(C)cc(C)nc32)cc1	none
CCCCN=CC1=C(O)C(C(=O)OC)C(C)(C)CC1=O (stereo unspecified)	none
CCN1CCN(C(c2ccc(F)cc2)c2nnnn2Cc2cccs2)CC1 (stereo unspecified)	PMK inhibit 27.0
COc1ccccc1NC(=O)N(CCCN1CCOCC1)Cc1cc2cc3c(cc2[nH]c1=O)OCO3	Fluor 339 460 3.5
CCN1CCCC1CNC(=O)c1cc2c(-c3ccc(Cl)cc3)nn(C)c2s1 (stereo unspecified)	Fluor 339 460 2.13 (not shown: Spn DPM-DC inh)
N#Cc1c(-c2cccnc2)c2c([nH]c1=S)CCCC2	MK inhibit 80, Spn DPM-DC inh active
O=c1cc(-c2ccccc2)[nH]n1-c1nc2ccccc2s1	none
Cc1c(S(=O)(=O)N2CCc3ccccc3C2)c(=O)n(C)c(=O)n1C	none
CCNC(=O)NC(=O)COC(=O)c1ccccc1SCC(=O)NC(=O)NCC	Fluor 339 460 2.1 (not shown: Spn DPM-DC inh)
CC(C)CC(=O)N1CCN(Cc2cccc(F)c2)CC1	MK inhibit 59
CCOC(=O)c1[nH]c2ccc(OC)cc2c1NC(=O)CCN1CCc2ccccc2C1	Fluor 339 460 2.3 (not shown: Spn DPM-DC inh)
CC(C)CC(=O)Nc1ccc2oc(-c3ccncc3)nc2c1	Fluor 339 460 3.7 (not shown: Spn DPM-DC inh)
COc1ccc(NC(=O)c2cc3cc(OC)ccc3oc2=N)cc1	none
N#Cc1c(-c2ccco2)c2c([nH]c1=S)CCCC2	none
CCn1cc(-c2cc(C(F)(F)F)n3nc(C(=O)O)cc3n2)c(C)n1	none
Nc1c(C(=O)OCC2CCCO2)c2nc3ccccc3nc2n1C1CCCCC1 (stereo unspecified)	Fluor 339 460 2.1 (not shown: Spn DPM-DC inh)
Cc1c(OCC(=O)OC(C)C)ccc2c3c(c(=O)oc12)CCC3	none
CCSc1ccc2nnc(-c3ccc(F)cc3)n2n1	Fluor 339 460 2
Nc1ccc2oc(CCc3ccccc3)nc2c1	none
Cc1ccccc1NC(=O)NCCN1C(=O)C2C3C=CC(C3)C2C1=O (stereo unspecified)	none
Cc1cccc(S(=O)(=O)C(C#N)c2nc3ccccc3nc2N2CCCC2)c1 (stereo unspecified)	Fluor 339 460 3.9 (not shown: Spn DPM-DC inh)
O=C(NCc1ccc2c(c1)OCO2)c1cc(S(=O)(=O)N2CCCCC2)ccc1F	none
CCOC(=O)c1cn(CC)c2cc(N3CCSCC3)c(F)cc2c1=O	Fluor 339 460 2.9
CC(=O)n1cc(Nc2ccccc2C(=O)O)c2ccccc21	Fluor 339 460 2.23 (not shown: Spn DPM-DC inh)
Cc1cc(=O)oc2cc(OC(C)C(=O)N3CCCc4ccccc43)ccc12 (stereo unspecified)	none
